# Source: PubChem BioAssay (several laboratories)
# PPC-1+TRAIL kill: PPC-1 cancer cell killing with TRAIL present; PPC-1 cells + TRAIL, ATPLite viability luminescence; 220,000 tested, 0.41% active; cell killing (% activity), % at 4 µM or 5 µM;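 active means cell killing above 50% in the first pass at 4 µM, then a duplicate retest at 5 µM averaging 50% or more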;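 further: plate controls were cells with TRAIL plus DMSO for no effect and medium-only wells lacking cells for full effect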
# C8 TRAIL sens: caspase-8 TRAIL sensitization | NB7+C8 cells + TRAIL, ATPlite viability luminescence | inhibition (viability loss, TRAIL sensitization), % at 10 µM | 360,000 tested, 1% active | AID 624354;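 active means compounds causing at least 50% loss of cell viability in the single-dose screen, relative to plate controls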
# TWEAK-Fn14 inh: inhibitors of TWEAK-Fn14 interaction signaling; TWEAK-stimulated Fn14 reporter cells, luciferase luminescence, 8 h; inhibition, % at 10 µM; 360,000 tested, 2% active; AID 1159606; in the data active means inhibition above about 50%
# Platelet DG rel: modulates dense granule release in human platelets | human platelet-rich plasma, SFLLRN dense granule ATP release, luminescence | inhibition, %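 (compounds screened at 7.5 µM in platelet-rich plasma)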 | 300,000 tested, 0.22% active | AID 1663;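 active means mean replicate score, as percent of positive control, at or above 50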
# TROY signal inh: blocks TROY-dependent signaling in reporter cells; 360,000 tested, 0.98% active; Q293 LMP1-TROYcd NF-kB luciferase reporter, 4 h; inhibition, % at 10 µM;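 active means compounds whose plate-normalised and pattern-corrected inhibition of the luciferase reporter signal at the single screening dose is 50% or more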
# HSP90 inh: inhibitors of HSP90 luciferase refolding in rabbit reticulocyte lysate | luciferase refolding luminescence, 3 h | inhibition, % at 5.6 µM | 290,000 tested, 0.91% active | AID 1789;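 active means inhibition above the screen-wide mean plus 3 SD, computed separately per campaign, cut at about 16% in these data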;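 further: 0% = DMSO wells and 100% = 60 µM geldanamycin wells; inhibitors lower the luminescence because luciferase stays unfolded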
# * hit, by the source's call; . = not tested or not shown. Rows were chosen to be rich in hits. Some 3.5% of all compounds tested hit in one or more screens of this group.
SMILES,PPC-1+TRAIL kill,C8 TRAIL sens,TWEAK-Fn14 inh,Platelet DG rel,TROY signal inh,HSP90 inh
O=C(CCl)N(c1ccccc1)c1ccccc1,-6,94*,26,12,9,2
O=C1c2cccc3c([N+](=O)[O-])ccc(c23)C(=O)N1c1ccc(Cl)cn1,23,39,7,22,62*,0
CCCc1nc(SCC(=O)Nc2nccs2)c2ccccc2n1,.,-6,4,1,-3,2
CCOC(=O)C1=C(COC(=O)COc2ccc(C#N)cc2)NC(=O)NC1C (stereo not drawn),.,-9,90*,14,-1,3
CC1(C)CC(=O)C2=C(C1)NC1=C(C(=O)c3ccccc31)C2c1ccc(O)cc1 (stereo not drawn),2,10,12,19,-9,0
CCCCNS(=O)(=O)c1ccc2nc(-c3cccnc3)cc(C(=O)NC3CCCC3)c2c1,16,-17,18,5,16,-8
O=C(Nc1cc(Sc2nc3ccccc3s2)cc([N+](=O)[O-])c1)c1cccc(F)c1F,-25,-5,58*,-1,24,3
CC(=O)c1cccc(N/C=C\C(=O)c2ccc(C)cc2)c1,62*,52*,19,-1,-37,2
CN(CCc1ccccc1)C(=O)c1ccc(NC(=O)Cc2ccc(NC(=O)C3CCN(C(=O)CCc4ccccc4)CC3)cc2)cc1,.,19,55*,.,32,.
CN(c1ccccc1)S(=O)(=O)c1ccc(-c2ccccc2)cc1,.,6,9,1,-13,-2
CCOCC(=O)Nc1ccc(S(=O)(=O)NCC2CCCO2)cc1 (stereo not drawn),.,-12,-8,10,2,-4
Cc1cc(=O)[nH]c(N/N=C/c2c[nH]c3ccccc23)n1,10,12,10,-8,6,4
Cc1ccc(Cl)c(NC(=O)COC(=O)c2ccccc2C(=O)c2ccc(Cl)c([N+](=O)[O-])c2)c1Cl,7,5,100*,6,65*,4
CN(C)/C(=N\S(=O)(=O)c1ccccc1)c1ccccc1,.,19,43,-12,-5,2
COc1ccc2c(c1)c(C(C)=O)c(C)n2-c1ccccc1,-20,0,26,-10,20,-3
CN1C(=O)c2ccccc2Cc2c(NCc3ccccc3)ncnc21,.,1,6,.,22,.
O=C(NNc1ncnc2c1cnn2-c1cccc(Cl)c1)c1ccco1,.,5,12,-8,-29,3
O=C(/C=C/c1ccc(O)cc1)c1ccc(O)cc1O,-8,0,59*,6,-22,-1
COc1cc(/C=N/NC(=O)c2ccc(F)cc2)ccc1OC(=O)c1ccco1,27,3,-44,2,-26,-2
COc1ccc(Nc2ccnc3ccccc23)cc1,9,-4,45,-5,12,2
CCCCc1ccc(NC(=O)c2ccc(N(C)S(C)(=O)=O)cc2)cc1,17,53*,37,-5,-16,1
O=S(=O)(c1ccccc1)c1nnn2c1nc(NC1CCN(Cc3ccccc3)CC1)c1ccccc12,.,76*,-45,18,-32,1
Cc1ccc(S(=O)(=O)c2c(C)cc(C)nc2Oc2cccc(C)c2C)cc1,-14,0,72*,.,-4,-1
O=C(Cc1ccccc1F)Nc1nc(-c2ccc(F)c(F)c2)cs1,.,7,23,2,72*,1
Cc1ccc(/C=N/Nc2nc3ccccc3[nH]2)s1,1,13,50*,14,-57,10
SMILES,PPC-1+TRAIL kill,C8 TRAIL sens,TWEAK-Fn14 inh,Platelet DG rel,TROY signal inh,HSP90 inh
O=C1C(C=Nc2ccc(F)cc2)=C(O)c2ccccc21,22,57*,80*,33,35,1
CC(C)(C)c1ccc(OCc2ccc(C(=O)N/N=C/c3ccc(O)c(O)c3)cc2)cc1,2,24,43,4,-21,17*
C[C@H](O)[C@@H]1C(=O)N2CCc3ccc(N4CCOCC4)cc3[C@@H]2C[C@@H]1N(C)C(=O)Nc1ccccc1,.,7,16,.,-7,.
CN(C)c1ccc(/C=N/Nc2nncc3ccccc23)cc1,.,66*,20,54*,2,3
N#CCCCC#Cc1ccc2c(c1)COc1c3ccccc3nn1-2,.,77*,93*,12,81*,.
CN(C)c1cccc(NC(=O)c2cccc3ccccc23)c1,.,12,-23,-2,-28,1
Cc1cc(C(=O)CSc2nc3ccccc3[nH]2)c(C)n1C,-6,9,-10,2,-15,-3
CCC(C)OC(=O)C1=C(C)OC23OC(N)=C(C#N)C12C(=O)c1ccccc13 (stereo not drawn),14,-11,10,50*,17,2
COc1ccc(CNc2oc(COc3ccc(Cl)cc3)nc2C#N)cc1,-1,0,31,-1,45,1
Cc1cccc(Oc2cc(NC(=O)c3ccccc3)cc([N+](=O)[O-])c2)c1,18,9,59*,-7,57*,-1
O=C(O)CSc1nc2sc3c(c2c(=O)n1Cc1ccccc1)CCCCC3,.,27,51*,5,57*,5
C=CC[n+]1c(/C=C2\C=Cc3cc(C)ccc3N2CC)ccc2ccccc21,43,48,57*,5,40,0
Cc1cc(C(=O)N/N=C/c2c(C)nn(-c3ccccc3)c2Cl)n[nH]1,5,32,-19,1,-11,1
CCOc1cc(/C=N/NC(=O)N/N=C/c2ccc(O)c(OCC)c2)ccc1O,.,.,.,58*,.,.
CCN1C(=C(C#N)C#N)C=Cc2cc(C)ccc21,22,1,-22,-7,-33,-4
CC(C)(CC(=O)N1CCN(c2ccc(Cl)cc2)CC1)CC1=NS(=O)(=O)c2ccccc2N1,3,5,54*,-2,39,0
COc1ccc(NC(=O)CCOc2ccccc2C)cc1S(=O)(=O)N1CCCCC1,.,7,13,1,16,.
O=c1c2[nH]c3ccccc3c2ncn1CCC1=CCCCC1,19,17,-33,-2,-73,0
COc1ccccc1N1CCN(c2ccc(-c3ccccc3)nn2)CC1,37,87*,71*,54*,66*,15
CC(C)n1nnnc1C1c2ccccc2C(=O)N1Cc1ccc(F)cc1 (stereo not drawn),.,-4,0,.,-4,.
CCOC(=O)c1c(C)c2c(=O)[nH]cnc2n1-c1ccccc1,.,13,63*,-4,42,-1
COc1ccc(CNC(=O)CN2C(=O)NC(C)(c3cccc4ccccc34)C2=O)cc1OC (stereo not drawn),.,-6,-11,1,19,1
